Measured values reported in PMC4336329 (PLoS ONE, 2015).
The campaign covered roughly 310,000 compounds. About 14,000 (4.5%) showed an effect of 50% or more. The effect is printed as a negative number. What follows is part of a selection rich in strong results, with near analogues and random picks from the rest.

target: human ether-à-go-go-related gene (hERG) potassium channel (human, UniProt Q12809); experiment: primary screen, population patch clamp on CHO cells stably expressing hERG; higher = less effect of the substance
Sequence (Q12809 whole entry, looked up): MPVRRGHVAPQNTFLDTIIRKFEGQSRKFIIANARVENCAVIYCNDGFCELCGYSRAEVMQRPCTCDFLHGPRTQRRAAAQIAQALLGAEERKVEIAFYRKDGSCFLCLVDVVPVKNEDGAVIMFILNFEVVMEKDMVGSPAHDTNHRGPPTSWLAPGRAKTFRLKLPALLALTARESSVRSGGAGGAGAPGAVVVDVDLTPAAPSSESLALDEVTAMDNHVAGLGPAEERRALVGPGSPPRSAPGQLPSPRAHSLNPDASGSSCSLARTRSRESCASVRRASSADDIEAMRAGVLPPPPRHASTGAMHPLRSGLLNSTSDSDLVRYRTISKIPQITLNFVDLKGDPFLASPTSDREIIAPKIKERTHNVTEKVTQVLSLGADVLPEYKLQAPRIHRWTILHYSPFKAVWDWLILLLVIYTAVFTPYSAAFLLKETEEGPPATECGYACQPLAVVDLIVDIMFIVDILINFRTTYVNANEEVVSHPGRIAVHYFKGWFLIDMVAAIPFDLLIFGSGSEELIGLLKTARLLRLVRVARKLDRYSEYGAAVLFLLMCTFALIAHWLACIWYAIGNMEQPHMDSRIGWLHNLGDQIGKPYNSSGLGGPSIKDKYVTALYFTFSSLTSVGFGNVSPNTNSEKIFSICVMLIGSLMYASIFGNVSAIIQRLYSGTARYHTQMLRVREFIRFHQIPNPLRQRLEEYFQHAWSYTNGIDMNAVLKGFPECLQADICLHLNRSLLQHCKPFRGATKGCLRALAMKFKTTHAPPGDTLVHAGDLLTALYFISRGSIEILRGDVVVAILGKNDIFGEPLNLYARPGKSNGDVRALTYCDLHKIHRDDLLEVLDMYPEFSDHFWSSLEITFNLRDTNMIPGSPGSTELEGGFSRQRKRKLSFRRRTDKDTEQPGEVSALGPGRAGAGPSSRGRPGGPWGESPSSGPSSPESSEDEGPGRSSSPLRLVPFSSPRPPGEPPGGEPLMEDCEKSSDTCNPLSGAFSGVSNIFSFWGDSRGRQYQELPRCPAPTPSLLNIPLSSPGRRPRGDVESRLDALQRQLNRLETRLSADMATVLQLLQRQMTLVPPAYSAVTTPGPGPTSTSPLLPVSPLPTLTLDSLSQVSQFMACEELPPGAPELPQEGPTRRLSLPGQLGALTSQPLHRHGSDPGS
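Further: peak tail current of the secondary pulse compared with the same well before compound.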

SMILES | hERG current change (%, negative = inhibition) at 10uM [%]
O=C(COc1ccc([N+](=O)[O-])cc1)NCc1ccncc1 | -67.6
Cc1cc(=O)oc2cc(Oc3ccc(C(N)=O)cc3[N+](=O)[O-])ccc12 | -20.7
CCCc1ccc(Oc2cc(N3CCOCC3)nc(-c3ccccc3)n2)cc1 | 21.5
O=C(c1ccc2c(c1)OCCO2)C1CCN(C(=O)c2ccc(F)cc2)CC1 | -13
CCC(C)(C)n1nnnc1C(c1cccnc1)N1CCCc2ccccc21 (stereo not drawn) | -19.6
CC1CCCC(C)N1C(=O)COC(=O)C1CCN(S(=O)(=O)c2c(Cl)cccc2Cl)CC1 (stereo not drawn) | -30.1
O=C(CSc1ncn[nH]1)NC12CC3CC(CC(C3)C1)C2 | -5.91
CCOc1cc(/C=N/NS(=O)(=O)c2ccccc2)ccc1OS(=O)(=O)c1ccc(C)cc1 | 2.1
Cc1ccc(NC(=S)NNC(=O)c2ccc(N3CCOCC3)c([N+](=O)[O-])c2)cc1Cl | 6.24
COc1ccc(-c2[nH]ncc2CN2CCC(N3CCSCC3)CC2)c(F)c1 | 1.98
COc1ccc(S(=O)(=O)NCC(=O)N(CC(=O)NCc2ccccc2)Cc2ccco2)cc1 | -17
COc1ccc(NC(=O)c2c(C)nn(-c3ccccc3)c2Cl)cc1 | 20.4
Cn1cccc1-c1nc2ccc(NC(=O)c3ccccc3)cc2[nH]1 | -39.3
CCN(CC)CCN(C(=O)CCOc1ccccc1)c1nc2c(F)cc(F)cc2s1.Cl | -8.13
CN(C)CCCN(CCCNC(=O)/C=N/O)Cc1ccccc1 | 1.31
NC(=O)C1CCN(C(=O)CCCCCn2c(=O)[nH]c3ccsc3c2=O)CC1 | 0.397
CC(=O)Nc1ccc(/C=C(\C#N)C(=O)NC2CCCCC2)cc1 | 11.2
COc1ccc(CN2C(=O)COc3ccccc32)cc1 | 12
O=C(CN1CCN(c2ccccc2)CC1)N1CCc2[nH]c3ccccc3c2C1 | -26.9
CC(N)C12CC3CC(CC(C3)C1)C2.Cl (stereo not drawn) | 14.1
C/C(=C1/SC(N2CCCC2)=NC1=O)c1ccc(Br)cc1 | -76.7
O=S(=O)(NCC(c1cccnc1)N1CCN(Cc2ccccc2)CC1)c1ccc(F)cc1 (stereo not drawn) | -65
O=C(Nc1cccc(-n2cnnn2)c1)c1ccc(Cl)cc1Cl | 4.58

SMILES | hERG current change (%, negative = inhibition) at 10uM [%]
COCCCn1cnc2c(c1=O)c1nc3ccccc3nc1n2-c1ccc(C)cc1 | -37
Cc1ccc2cc(CN(CCN(C)C)C(=S)Nc3ccccc3)c(=O)[nH]c2c1C | -49.9
CC(C)(C)C(=O)C1=C(O)C(=O)N(Cc2ccccc2)C1c1ccccc1Cl (stereo not drawn) | 14.1
CCCn1c(=N)n(CC(O)c2ccco2)c2ccccc21.Cl (stereo not drawn) | -43.8
O=C(c1ccc2c(c1)OCO2)C1CCCN(Cc2ccc3nsnc3c2)C1 (stereo not drawn) | -71.4
O=C(NCCCc1ccccc1)c1ccc(-n2cncn2)c([N+](=O)[O-])c1 | -60.5
COc1ccc(OC)c(S(=O)(=O)N2CCC(C(=O)N3CCCCCC3)CC2)c1 | 5.45
Cc1ccc(C(=O)NCCN2CCOCC2)cc1Cl | -17.7
COc1ccccc1CN1CCN(S(=O)(=O)c2ccc(C)cc2)CC1 | -19
O=C(CSc1nnc(-c2cccnc2)n1-c1ccccc1)Nc1ccccc1 | -76.3
Cn1c(O)c(C=NC2CCN(Cc3ccccc3)CC2)c(=O)[nH]c1=O | -26.5
c1ccc(Cn2cc(CSc3ccccc3)nn2)cc1 | -11
Cc1ccc(NC(=O)CCc2nnc3ccc(NCc4ccco4)nn23)cc1 | -2.39
CCn1c(N2CCN(C(=S)NCCc3ccccc3)CC2)nc2ccccc21 | -50
COc1cc(CCN)ccc1O.Cl | 15.1
CC1CCc2c(sc(NC(=O)COC(=O)c3ccccc3NCc3ccco3)c2C#N)C1 (stereo not drawn) | 7.34
COc1ccc(C2=Nc3cccc4cccc(c34)N2)cc1 | 9.66
COc1ccc(NC(=O)N2CCN(S(=O)(=O)c3ccc(F)cc3)CC2)c(OC)c1 | -6.4
O=C(NCCN1CCOCC1)c1cc(-c2cccs2)nc2ccccc12 | -13.1
CCN(CC)CCCNC(=O)c1cn(C)c2ccc(S(=O)(=O)N(C)C3CCCCC3)cc2c1=O | -24.8
CCC(C)NC(=O)N[C@@H](Cc1ccccc1)C(=O)O (stereo partly drawn) | -1.98
COc1ccc(CNC(=O)[C@H](C)N2C(=O)N3CCc4c([nH]c5ccc(OC)cc45)[C@@]3(C)C2=O)cc1 | 9.36
COc1ccc(CCn2c(C(C)C)nc3oc4ccccc4c(=O)c3c2=O)cc1 | -75.3

SMILES | hERG current change (%, negative = inhibition) at 10uM [%]
Clc1ccc(Cl)c(OCCCCNCc2ccccc2)c1.O=C(O)C(=O)O | -71.5
Cc1cc(N=Nc2ccc(Cl)cc2)cc(CN2CCOCC2)c1O | 11.6
N#Cc1nc(-c2cccs2)oc1NCc1ccco1 | -5.22
CCOc1ccc(NC(=O)Cn2sc3nc(C)cc(C)c3c2=O)cc1 | 4.94
O=C(COC(=O)/C=C/c1cccs1)Nc1nc(-c2ccccc2)cs1 | 12.1
CCOC(=O)C1CCCN(C2=NC(=O)/C(=C/c3ccc(OC)c(OC)c3)S2)C1 (stereo not drawn) | -22.8
O=C(c1cccs1)C1CN2CCC1CC2 (stereo not drawn) | -4.77
COc1ccccc1N/C(N)=N/c1nc(C)cc(C)n1 | -32.9
CCn1c(CCNC(=O)c2ccc(OC)cc2)nnc1SCC(=O)Nc1ccccc1F | -22.7
COCCn1c(=S)[nH]c2ccccc21 | 28.7
Cn1c(CN2CCCC2)nc2cc(NC(=O)C3CCCCC3)ccc21 | -4.77
NC(=O)c1ccsc1NC(=O)CCS(=O)(=O)c1ccccc1 | 1.27
NN/C(=C\[N+](=O)[O-])Nc1ccc(Cl)cc1 | 13.6
CCCC(=O)Nc1ccc(-c2cn3cccnc3n2)cc1 | 3.08
Cc1ccc(C(=S)N2CCN(Cc3ccccc3)CC2)cc1 | -42.9
O=C(c1ccco1)N1CCN(C(=O)c2ccccc2OCc2ccc(Cl)cc2)CC1 | -75.9
c1ccc(CSc2nc3ccccc3[nH]2)cc1 | 17.6
C=CCN1N=C(/C=C/c2ccc(OC)cc2)CCC1=O | 6.48
CC[n+]1c(S(=O)(=O)[O-])ccc2ccc(C)cc21 | 6.26
COc1ccc(CCNC(=O)C/C(C)=N/NC(=O)C23CC4CC(CC(C4)C2)C3)cc1OC | 11.7
COc1ccccc1Nc1nc(-c2sc(NC(=O)CC(C)C)nc2C)cs1 | 5.43
Cc1ccc(NC(=O)CSc2nnc(/N=C/N(C)C)s2)cc1 | -7.65
O=C(Nc1nnc(-c2ccccc2Cl)s1)C1CCN(S(=O)(=O)c2ccc(Cl)cc2)CC1 | 28.1

SMILES | hERG current change (%, negative = inhibition) at 10uM [%]
CC(O)CCc1ccc(O)cc1 (stereo not drawn) | 11.7
COc1ccc(N2CCN(C(CNC(=O)C(C)(C)C)c3cccnc3)CC2)cc1 (stereo not drawn) | -36.7
O=C(C1CCCO1)N1CCN(C(=S)NC2CC2)CC1 (stereo not drawn) | 23
O=C(C1CCC(CNS(=O)(=O)c2cccc3nsnc23)CC1)N1CC=C(c2ccccc2)CC1 (stereo not drawn) | -10.3
c1ccc(SCc2cn(C[C@H]3CC[C@@H]([C@@H]4CC[C@H](Cn5cc(CSc6ccccc6)nn5)O4)O3)nn2)cc1 | -62.1
CC(=O)c1ccc(N2CCN(c3ccc(S(=O)(=O)NCCN(C)C)cc3[N+](=O)[O-])CC2)cc1 | -23.2
Cc1ccc(Cl)cc1N1CCN(C(=O)C2CCN(S(=O)(=O)c3cccnc3)CC2)CC1 | -46
COc1cccc(N2CCN(C(=O)c3ccc(CS(=O)c4ccc(Cl)cc4)o3)CC2)c1 (stereo not drawn) | -42
CCn1cc(CNC(=O)/C=C/c2ccc([N+](=O)[O-])cc2)cn1 | -33.6
CCCCn1c(SCC(N)=O)nnc1-c1ccco1 | 15.3
COc1ccc(NC(=S)N/C(=N/CS(=O)(=O)c2ccccc2)c2ccccc2)cc1 | -53
CCOCCCNC(=O)c1ccc2nc(-c3ccc(OC)c(OC)c3)c(-c3ccc(OC)c(OC)c3)nc2c1 | 6.99
CN1CCN(c2nc(-c3ccccc3Cl)nc3ccccc23)CC1 | -73.8
Fc1ccccc1C1c2cccn2CCN1C(=S)Nc1cccc(Br)c1 (stereo not drawn) | 12.9
Cc1ccc(C(=O)N2CCN(c3cc4c(cc3[N+](=O)[O-])n(C)c(=O)n4C)CC2)cc1 | -66.6
O=S(=O)(NCC1CCCO1)c1cccc(S(=O)(=O)N2CCCC2)c1 (stereo not drawn) | -14
CCOC(=O)C1CCCN(CCC(=O)Nc2cc(C)cc(C)c2)C1 (stereo not drawn) | -58.4
Cc1oc(-c2cccc(C(F)(F)F)c2)nc1CN1CCC[C@H]1CO | -35
COc1ccc(Cc2noc(CN(C)CC3CCN(Cc4ccccc4)CC3)n2)cc1OC | -22.9
CNC(=O)c1c(NC(=O)c2ccc(N3C(=O)CCC3=O)cc2)sc2c1CCCC2 | -13.3
Cc1cc(-c2nnc3n2N=C(c2ccccc2)CS3)n[nH]1 | -22.7
